# Results as given in PubChem BioAssay (EPA / NIEHS).
# Records with an inconclusive call do not appear. Activity calls are given as the source filed them. How the source made its calls: active means hit-call score of the fitted dose curve at least 0.9, where 1 is the maximum; inconclusive means response in the unintended direction; inactive means score below 0.9.
# What was measured:
# [1] = biological target: rat Monoamine Oxidase, MAO-B, Central (MAOBC), Maob (gene 25750) (UniProt P19643); assay: NVS_ENZ_rMAOBC: NovaScreen (NVS) Enzymatic Assay for rat Monoamine Oxidase, MAO-B, Central (MAOBC) (AID 2283238)
# How it was run: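 Actives from a duplicate 25 uM screen went on to singleton concentration-response with a 50 uM maximum. Enzyme source was rat brain tissue MAO-B, assayed cell-free. Radiolabelled product was counted by scintillation 1.17 h post-dose, with signal loss relative to DMSO.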
# [2] = biological target: human Raf-1 Proto-Oncogene, serine/threonine Kinase (RAF1), RAF1 (gene 5894) (UniProt P04049); assay: NVS_ENZ_hRAF1: NovaScreen (NVS) Enzymatic Assay for human Raf-1 Proto-Oncogene, serine/threonine Kinase (RAF1) (AID 2283216)
# How it was run: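 Single-point screening at 25 uM (duplicate), followed by singleton concentration-response to 50 uM maximum for chemicals exceeding threshold. Enzyme activity from fluorescent substrate-product mobility-shift separation after 1 h, relative to DMSO.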
# [3] = biological target: rat Acetylcholinesterase (AChE), Ache (gene 83817) (UniProt P37136); assay: NVS_ENZ_rAChE: NovaScreen (NVS) Enzymatic Assay for rat Acetylcholinesterase (AChE) (AID 2283233)
# How it was run: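 Compounds first screened at 25 uM in duplicate, then those passing threshold tested in concentration series up to 50 uM, against AChE from rat brain membranes. Enzyme activity read by absorbance at 0.33 h; inhibition scored versus DMSO.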
# [4] = biological target: human Sirtuin 2 (SIRT2), SIRT2 (gene 22933) (UniProt Q8IXJ6); assay: NVS_ENZ_hSIRT2: NovaScreen (NVS) Enzymatic Assay for human Sirtuin 2 (SIRT2) (AID 2283217)
# How it was run: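 Single-point duplicate screen at 25 uM, then concentration-response (max 50 uM) for chemicals passing threshold. Enzyme activity of recombinant human SIRT2 measured after 1 hr by fluorescence with mobility-shift separation of product; DMSO baseline.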
# [5] = biological target: human Sirtuin 3 (SIRT3), SIRT3 (gene 23410) (UniProt Q9NTG7); assay: NVS_ENZ_hSIRT3: NovaScreen (NVS) Enzymatic Assay for human Sirtuin 3 (SIRT3) (AID 2283222)
# How it was run: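 Cell-free enzyme assay with recombinant protein and fluorescent substrate, product separated by electrophoretic mobility shift; read 1 hour after dosing. Screened in duplicate at 25 uM, then singleton concentration-response up to 50 uM; loss of signal versus DMSO.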
# [6] = biological target: rabbit Imidazoline 2 Central (I2C), CKB (gene 100009085) (UniProt P00567); assay: NVS_ENZ_rabI2C: NovaScreen (NVS) Enzymatic Assay for rabbit Imidazoline 2 Central (I2C) (AID 2283228)
# How it was run: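 Rabbit brain membranes, cell-free; readout by filter-based scintillation counting 1.5 hours after dosing, loss of signal vs DMSO. Initial duplicate test at 25 uM, then concentration-response with 50 uM top concentration.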
# [7] = biological target: rat Constitutive Nitric Oxide Synthase (CNOS), Nos1 (gene 24598) (UniProt P29476); assay: NVS_ENZ_rCNOS: NovaScreen (NVS) Enzymatic Assay for rat Constitutive Nitric Oxide Synthase (CNOS) (AID 2283236)
# How it was run: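 Single 25 uM duplicate screen, then concentration series to 50 uM for chemicals meeting threshold. Rat brain membrane-derived CNOS activity detected radiometrically by filtration and scintillation counting, 1 h after compound addition; DMSO as baseline.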
# [8] = biological target: human Sirtuin 1 (SIRT1), SIRT1 (gene 23411) (UniProt Q96EB6); assay: NVS_ENZ_hSIRT1: NovaScreen (NVS) Enzymatic Assay for human Sirtuin 1 (SIRT1) (AID 2283219)
# How it was run: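 Cell-free recombinant SIRT1 with a fluorescent substrate; substrate and product separated by electrophoretic mobility shift and read by fluorescence intensity, 1 h after dosing. Primary screen at 25 uM in duplicate; hits re-run in concentration-response up to 50 uM, relative to DMSO.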
# [9] = biological target: human Vascular Endothelial Growth Factor Receptor 3 (VEGFR3), FLT4 (gene 2324) (UniProt P35916); assay: NVS_ENZ_hVEGFR3: NovaScreen (NVS) Enzymatic Assay for human Vascular Endothelial Growth Factor Receptor 3 (VEGFR3) (AID 2283229)
# How it was run: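 Chemicals first run in duplicate at 25 uM, with actives re-tested in concentration series to a top of 50 uM. Recombinant VEGFR3 activity measured after 1 h via fluorescence with mobility-shift product separation; inhibition fitted relative to DMSO.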
# [10] = biological target: human Vascular Endothelial Growth Factor Receptor 2 (VEGFR2), KDR (gene 3791) (UniProt P35968); assay: NVS_ENZ_hVEGFR2: NovaScreen (NVS) Enzymatic Assay for human Vascular Endothelial Growth Factor Receptor 2 (VEGFR2) (AID 2283230)
# How it was run: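 Cell-free recombinant VEGFR2 kinase, fluorescent substrate with electrophoretic mobility-shift separation; read 1 h after dosing. Screened at 25 uM in duplicate, hits to concentration-response up to 50 uM; loss-of-signal versus DMSO.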
# [11] = biological target: rat Adenylate Cyclase, Forskolin Stimulated, Adcy5 (gene 64532) (UniProt Q04400); assay: NVS_ENZ_rACFSKBinding: NovaScreen (NVS) Enzymatic Assay for rat Adenylate Cyclase, Forskolin Stimulated (AID 2283232)
# How it was run: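 Chemicals were first tested at 25 uM in duplicate, then hits run as concentration series with top concentration 50 uM. Enzyme source was rat forebrain membranes; radiometric filter read-out after 1 h, referenced to DMSO.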
# [12] = biological target: rat Catechol-O-Methyl Transferase (COMT), Comt (gene 24267) (UniProt P22734); assay: NVS_ENZ_rCOMT: NovaScreen (NVS) Enzymatic Assay for rat Catechol-O-Methyl Transferase (COMT) (AID 2283235)
# How it was run: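 Rat dorsal striatum extract served as COMT source; product quantified by HPLC/spectrophotometry, read at 0 h after dosing. Primary single-concentration screen at 25 uM, followed by concentration series to a 50 uM maximum.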
# [13] = biological target: sheep Cyclooxygenase-1 (Cox1), PTGS1 (gene 443551) (UniProt P05979); assay: NVS_ENZ_oCOX1: NovaScreen (NVS) Enzymatic Assay for sheep Cyclooxygenase-1 (Cox1) (AID 2283239);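 further: actives reduce cyclooxygenase activity so potencies are for inhibitors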
# How it was run: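 COX1 from ovine seminal vesicles, activity read colorimetrically about 0.66 h after dosing. Primary screen in duplicate at 25 uM; actives retested in concentration series; loss of signal fitted versus DMSO.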
# [14] = biological target: bovine Dopamine Receptor (DR), Non-selective Binding, DRD1 (gene 281125) (UniProt Q95136); assay: NVS_GPCR_bDR_NonSelective: NovaScreen (NVS) G Protein-Coupled Receptor Assay for bovine Dopamine Receptor (DR), Non-selective Binding (AID 2283241)
# How it was run: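 Filter-based radioligand binding with bovine striatal membrane, incubated 1 h; DMSO as negative baseline. Initial duplicate single-point test at 25 uM preceded concentration series for actives.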
# [15] = biological target: human Tropomyosin Receptor Kinase A (TRKA), NTRK1 (gene 4914) (UniProt P04629); assay: NVS_ENZ_hTrkA: NovaScreen (NVS) Enzymatic Assay for human Tropomyosin Receptor Kinase A (TRKA) (AID 2283224)
# How it was run: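 Compounds were screened at 25 uM in duplicate, then concentration series to a 50 uM top for those meeting threshold (e.g. 30% inhibition). Enzyme was recombinant human TrkA, incubated 1 h. Product formation was quantified by fluorescence after mobility-shift separation.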
# [16] = system: rat Monoamine Oxidase, MAO-A, Peripheral (MAOAP), gene 29253; assay: NVS_ENZ_rMAOAP: NovaScreen (NVS) Enzymatic Assay for rat Monoamine Oxidase, MAO-A, Peripheral (MAOAP) (AID 2283237)
# How it was run: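 Scintillation counting tracked MAO-A activity in a cell-free rat liver mitochondrial membrane prep, read 1.17 hours after compound addition. Single-point duplicate testing at 25 uM preceded concentration-response follow-up; activity was fitted relative to DMSO.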
# [17] = biological target: sheep Cyclooxygenase-2 (Cox2), PTGS2 (gene 443460) (UniProt P79208); assay: NVS_ENZ_oCOX2: NovaScreen (NVS) Enzymatic Assay for sheep Cyclooxygenase-2 (Cox2) (AID 2283231)
# How it was run: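 Compounds were first run at 25 uM in duplicate against tissue-extracted ovine COX-2; those passing a preset inhibition threshold went to singleton concentration-response testing with a 50 uM maximum. Read-out: absorbance at 0.66 hour.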
# Chain of rabbit Imidazoline 2 Central (I2C), CKB (gene 100009085) (P00567 whole entry, looked up): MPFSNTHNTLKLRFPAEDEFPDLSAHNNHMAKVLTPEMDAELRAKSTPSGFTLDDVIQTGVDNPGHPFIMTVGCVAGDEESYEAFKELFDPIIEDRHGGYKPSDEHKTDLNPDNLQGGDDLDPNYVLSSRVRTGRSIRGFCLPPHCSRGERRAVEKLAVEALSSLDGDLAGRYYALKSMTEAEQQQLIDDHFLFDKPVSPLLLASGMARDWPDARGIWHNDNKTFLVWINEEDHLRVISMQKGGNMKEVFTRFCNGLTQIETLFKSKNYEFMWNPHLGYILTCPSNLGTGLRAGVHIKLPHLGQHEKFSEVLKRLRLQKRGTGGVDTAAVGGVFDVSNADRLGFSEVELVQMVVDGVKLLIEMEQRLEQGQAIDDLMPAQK
# Chain of sheep Cyclooxygenase-1 (Cox1), PTGS1 (gene 443551) (P05979 whole entry, looked up): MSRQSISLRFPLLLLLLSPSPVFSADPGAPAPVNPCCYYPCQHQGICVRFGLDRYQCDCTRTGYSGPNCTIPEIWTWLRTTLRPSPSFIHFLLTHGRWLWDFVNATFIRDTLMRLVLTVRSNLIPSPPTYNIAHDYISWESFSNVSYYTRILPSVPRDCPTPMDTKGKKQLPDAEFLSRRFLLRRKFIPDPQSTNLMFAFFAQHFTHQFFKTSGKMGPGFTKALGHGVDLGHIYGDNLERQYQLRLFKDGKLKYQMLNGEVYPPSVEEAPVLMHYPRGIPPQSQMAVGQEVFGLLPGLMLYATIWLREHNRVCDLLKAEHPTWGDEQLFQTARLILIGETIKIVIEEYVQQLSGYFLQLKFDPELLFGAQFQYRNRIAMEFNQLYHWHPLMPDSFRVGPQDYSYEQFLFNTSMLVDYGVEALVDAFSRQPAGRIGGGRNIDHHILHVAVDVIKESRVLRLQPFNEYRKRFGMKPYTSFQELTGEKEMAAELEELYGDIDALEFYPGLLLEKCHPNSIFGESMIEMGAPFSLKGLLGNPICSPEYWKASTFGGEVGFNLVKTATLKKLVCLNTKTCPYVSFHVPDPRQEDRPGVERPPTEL
# Chain of rat Constitutive Nitric Oxide Synthase (CNOS), Nos1 (gene 24598) (P29476 whole entry, looked up): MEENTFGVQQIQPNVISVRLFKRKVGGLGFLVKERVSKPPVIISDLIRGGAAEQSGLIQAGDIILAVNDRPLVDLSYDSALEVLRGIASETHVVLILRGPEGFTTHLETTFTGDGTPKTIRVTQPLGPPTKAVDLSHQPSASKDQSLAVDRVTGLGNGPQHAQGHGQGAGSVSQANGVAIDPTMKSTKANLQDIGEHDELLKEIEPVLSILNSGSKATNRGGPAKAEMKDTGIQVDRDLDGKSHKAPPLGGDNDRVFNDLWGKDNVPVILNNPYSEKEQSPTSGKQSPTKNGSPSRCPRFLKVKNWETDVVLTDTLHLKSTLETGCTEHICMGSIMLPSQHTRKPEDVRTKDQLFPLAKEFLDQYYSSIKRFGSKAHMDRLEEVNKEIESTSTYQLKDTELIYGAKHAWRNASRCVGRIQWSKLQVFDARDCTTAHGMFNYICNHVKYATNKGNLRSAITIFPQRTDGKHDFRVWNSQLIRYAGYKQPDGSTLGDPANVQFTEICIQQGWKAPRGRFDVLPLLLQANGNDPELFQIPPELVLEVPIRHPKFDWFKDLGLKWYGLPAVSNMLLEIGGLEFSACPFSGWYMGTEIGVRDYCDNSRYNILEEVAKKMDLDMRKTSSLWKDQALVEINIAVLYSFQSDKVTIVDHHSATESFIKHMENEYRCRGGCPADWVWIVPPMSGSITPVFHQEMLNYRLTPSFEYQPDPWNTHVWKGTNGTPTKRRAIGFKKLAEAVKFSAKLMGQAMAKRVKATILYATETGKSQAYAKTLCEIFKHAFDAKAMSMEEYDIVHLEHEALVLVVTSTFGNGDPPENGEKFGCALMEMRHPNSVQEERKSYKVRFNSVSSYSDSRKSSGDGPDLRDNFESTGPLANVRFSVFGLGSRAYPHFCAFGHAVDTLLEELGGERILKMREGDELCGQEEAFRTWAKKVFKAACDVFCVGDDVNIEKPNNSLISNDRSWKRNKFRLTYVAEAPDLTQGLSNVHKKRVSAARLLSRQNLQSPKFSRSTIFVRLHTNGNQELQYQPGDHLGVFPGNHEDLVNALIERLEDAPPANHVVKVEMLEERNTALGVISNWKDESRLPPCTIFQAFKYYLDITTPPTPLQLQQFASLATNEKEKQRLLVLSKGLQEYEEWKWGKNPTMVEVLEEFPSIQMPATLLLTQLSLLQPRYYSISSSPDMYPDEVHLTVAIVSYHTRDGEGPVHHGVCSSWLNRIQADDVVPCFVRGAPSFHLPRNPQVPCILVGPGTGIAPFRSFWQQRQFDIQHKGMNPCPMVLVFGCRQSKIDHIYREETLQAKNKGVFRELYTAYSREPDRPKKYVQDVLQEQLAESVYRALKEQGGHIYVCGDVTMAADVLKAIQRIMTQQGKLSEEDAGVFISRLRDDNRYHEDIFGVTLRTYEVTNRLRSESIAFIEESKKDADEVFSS
# Chain of rat Acetylcholinesterase (AChE), Ache (gene 83817) (P37136 whole entry, looked up): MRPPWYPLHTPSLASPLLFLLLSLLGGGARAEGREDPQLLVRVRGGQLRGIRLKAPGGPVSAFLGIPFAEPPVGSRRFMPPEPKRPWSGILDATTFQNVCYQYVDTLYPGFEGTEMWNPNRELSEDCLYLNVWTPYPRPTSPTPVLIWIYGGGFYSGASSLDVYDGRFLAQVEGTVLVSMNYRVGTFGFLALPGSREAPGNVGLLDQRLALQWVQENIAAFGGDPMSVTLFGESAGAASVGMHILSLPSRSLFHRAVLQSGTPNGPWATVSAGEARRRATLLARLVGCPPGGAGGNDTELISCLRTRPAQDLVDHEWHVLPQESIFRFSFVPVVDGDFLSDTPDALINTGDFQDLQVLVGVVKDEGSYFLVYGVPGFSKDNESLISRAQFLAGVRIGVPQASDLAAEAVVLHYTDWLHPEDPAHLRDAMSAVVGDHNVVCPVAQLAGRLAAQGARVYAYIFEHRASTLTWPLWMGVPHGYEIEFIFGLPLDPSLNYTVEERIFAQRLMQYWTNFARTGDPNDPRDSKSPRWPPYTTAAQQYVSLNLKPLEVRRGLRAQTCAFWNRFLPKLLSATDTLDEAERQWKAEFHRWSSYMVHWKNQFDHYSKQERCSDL
# Chain of human Vascular Endothelial Growth Factor Receptor 3 (VEGFR3), FLT4 (gene 2324) (P35916 whole entry, looked up): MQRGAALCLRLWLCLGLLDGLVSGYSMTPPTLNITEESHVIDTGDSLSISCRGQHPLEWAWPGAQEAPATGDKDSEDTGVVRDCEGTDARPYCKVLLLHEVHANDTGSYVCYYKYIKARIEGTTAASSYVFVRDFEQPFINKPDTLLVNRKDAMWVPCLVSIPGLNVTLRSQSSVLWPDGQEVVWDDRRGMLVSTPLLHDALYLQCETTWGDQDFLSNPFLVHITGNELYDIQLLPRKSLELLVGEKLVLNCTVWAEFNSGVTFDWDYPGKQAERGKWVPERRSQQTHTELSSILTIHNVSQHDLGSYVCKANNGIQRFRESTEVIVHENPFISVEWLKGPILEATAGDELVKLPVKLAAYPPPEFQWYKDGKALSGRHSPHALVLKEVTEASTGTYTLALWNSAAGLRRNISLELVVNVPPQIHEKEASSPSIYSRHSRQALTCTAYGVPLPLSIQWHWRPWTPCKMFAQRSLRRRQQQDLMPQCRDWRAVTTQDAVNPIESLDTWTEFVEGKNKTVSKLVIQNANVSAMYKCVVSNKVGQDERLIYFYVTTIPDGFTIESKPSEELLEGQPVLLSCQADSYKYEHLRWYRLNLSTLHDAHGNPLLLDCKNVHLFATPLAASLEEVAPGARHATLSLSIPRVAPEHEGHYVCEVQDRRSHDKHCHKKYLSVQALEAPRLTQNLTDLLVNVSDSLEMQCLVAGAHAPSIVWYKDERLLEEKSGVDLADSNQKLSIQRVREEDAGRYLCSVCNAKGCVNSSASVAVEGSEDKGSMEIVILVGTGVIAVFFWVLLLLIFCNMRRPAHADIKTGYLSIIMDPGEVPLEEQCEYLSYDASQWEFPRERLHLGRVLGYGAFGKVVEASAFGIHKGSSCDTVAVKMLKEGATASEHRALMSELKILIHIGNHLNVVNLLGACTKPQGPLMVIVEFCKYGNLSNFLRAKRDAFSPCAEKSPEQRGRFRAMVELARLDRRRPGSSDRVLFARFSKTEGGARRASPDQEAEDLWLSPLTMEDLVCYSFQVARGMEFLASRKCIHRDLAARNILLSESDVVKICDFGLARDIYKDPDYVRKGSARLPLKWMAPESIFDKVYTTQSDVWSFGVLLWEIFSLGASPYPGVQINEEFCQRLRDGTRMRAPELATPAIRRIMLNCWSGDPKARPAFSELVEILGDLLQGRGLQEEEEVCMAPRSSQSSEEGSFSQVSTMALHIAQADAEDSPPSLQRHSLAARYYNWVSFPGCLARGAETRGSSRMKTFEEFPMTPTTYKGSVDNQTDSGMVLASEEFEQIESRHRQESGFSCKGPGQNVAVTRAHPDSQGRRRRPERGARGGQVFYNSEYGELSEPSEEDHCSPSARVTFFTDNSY
# Chain of rat Monoamine Oxidase, MAO-B, Central (MAOBC), Maob (gene 25750) (P19643 whole entry, looked up): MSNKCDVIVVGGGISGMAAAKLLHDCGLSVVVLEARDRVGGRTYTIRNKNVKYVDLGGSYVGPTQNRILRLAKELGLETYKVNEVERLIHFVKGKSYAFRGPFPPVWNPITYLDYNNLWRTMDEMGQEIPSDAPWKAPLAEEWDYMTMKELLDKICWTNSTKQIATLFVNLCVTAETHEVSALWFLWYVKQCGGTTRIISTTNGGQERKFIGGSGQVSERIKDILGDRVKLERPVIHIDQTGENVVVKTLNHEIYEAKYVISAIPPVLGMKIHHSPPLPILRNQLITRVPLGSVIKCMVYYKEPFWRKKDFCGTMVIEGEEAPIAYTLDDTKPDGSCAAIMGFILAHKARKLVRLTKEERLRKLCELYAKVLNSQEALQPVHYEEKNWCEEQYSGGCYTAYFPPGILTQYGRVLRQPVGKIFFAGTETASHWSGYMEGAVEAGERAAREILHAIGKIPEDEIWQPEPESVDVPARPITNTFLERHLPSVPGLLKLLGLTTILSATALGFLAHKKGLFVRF
smiles,measurement,setting,value
COC(=O)c1ccccc1S(=O)(=O)NC(=O)N(C)c1nc(C)nc(OC)n1,outcome,[1],inactive
CNC(=O)/C=C(\C)OP(=O)(OC)OC,outcome,[2],inactive
COP(=S)(OC)Oc1ccc([N+](=O)[O-])cc1,outcome,[3],inactive
same,outcome,[1],inactive
CCCN(CCOc1c(Cl)cc(Cl)cc1Cl)C(=O)n1ccnc1,AC50,[4],10.8 µM (active)
same,outcome,[5],inactive
same,outcome,[6],inactive
same,outcome,[7],inactive
N#Cc1c(Cl)c(Cl)c(Cl)c(C#N)c1Cl,outcome,[8],inactive
same,AC50,[9],38.7 µM (active)
same,outcome,[10],inactive
same,AC50,[11],25 µM (active)
same,outcome,[3],inactive
CC(C)N(C(=O)COc1nnc(C(F)(F)F)s1)c1ccc(F)cc1,AC50,[3],14.2 µM (active)
CC(C)OC(=O)Nc1cccc(Cl)c1,outcome,[12],inactive
same,outcome,[1],inactive
CC(C)(C)C(O)C(Oc1ccc(Cl)cc1)n1cncn1 (centres undefined),outcome,[9],inactive
same,outcome,[10],inactive
same,outcome,[13],inactive
CCS(=O)(=O)c1cccnc1S(=O)(=O)NC(=O)Nc1nc(OC)cc(OC)n1,outcome,[2],inactive
COP(=S)(OC)Oc1ccc(SC)c(C)c1,outcome,[9],inactive
O=C(O)COc1ccc(Cl)cc1Cl,outcome,[12],inactive
O=C(Nc1ccccc1)Nc1cnns1,outcome,[6],inactive
same,outcome,[3],inactive
same,outcome,[14],inactive
O=C(O)C(F)(F)C(F)(F)C(F)(F)C(F)(F)C(F)(F)C(F)(F)C(F)(F)F,outcome,[13],inactive
O=C1c2ccccc2C(=O)N1SC(Cl)(Cl)Cl,AC50,[7],2.25 µM (active)
CC(C)(C)C(O)/C(=C\c1ccc(Cl)cc1Cl)n1cncn1 (centres undefined),outcome,[15],inactive
CNC(=O)Oc1cccc(N=CN(C)C)c1,AC50,[6],0.67 µM (active)
same,AC50,[3],12 µM (active)
same,outcome,[16],inactive
Cc1cc(C)nc(NC(=O)NS(=O)(=O)c2ccccc2C(=O)OC2COC2)n1,AC50,[7],2.58 µM (active)
CCCN(CCC)c1c([N+](=O)[O-])cc(C(F)(F)F)cc1[N+](=O)[O-],outcome,[17],inactive
same,AC50,[13],12.8 µM (active)
CCN(CC)C(=O)SCc1ccc(Cl)cc1,outcome,[7],inactive
CC1(c2ccc(Oc3ccccc3)cc2)OC(=O)N(Nc2ccccc2)C1=O (centres undefined),outcome,[13],inactive
ClC1C(Cl)C(Cl)C(Cl)C(Cl)C1Cl (centres undefined),outcome,[8],inactive
CCC(C)(C)C(=O)OC1=C(c2ccc(Cl)cc2Cl)C(=O)OC12CCCCC2,AC50,[4],18.9 µM (active)
same,AC50,[5],25 µM (active)
